# A selection: hits, their analogues and other compounds. The true share with any hit is near 1.5%.
# Myeloid diff MLP – promotes myeloid progenitor differentiation; ER-HoxA9 myeloid progenitors, lysozyme-GFP differentiation, flow cytometry; AID 624256; calls only at 10 µM; actives 1% (n = 360,000);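 active = normalized GFP-positive differentiation at or above the plate's own cutoff, the solvent-only control mean plus 3 SD; inconclusive = no clear call, values can overlap the other calls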;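 note: cells exposed to compound for four days before flow analysis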
# TLR4 MyD88 comp – TLR4-MyD88 interaction inhibition in cells; HeLa CL3-4 TLR4/MyD88 BLA complementation, FRET ratio; O00206+Q99836; actives 0.18% (n = 200,000); inhibition, % at 8.4 µM; in the data active = inhibition above about 25%;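 note: 0% = vehicle and 100% = reference inhibitor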
# TLR9-MyD88 block – TLR9-MyD88 interaction inhibition; Q9NR96+Q99836; CHO BLA complementation TLR9-MyD88, CCF4 FRET ratio; inhibition, % at 4.98 µM; actives 0.21% (n = 340,000); AID 504734;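 active = inhibition above the mean over all tested compounds plus 3 SD, cut at about 21% in these data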;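 note: 0% = DMSO only wells and 100% = clavulanate BLA inhibitor control wells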
# NOD2-RIPK2 inh – blocks binding of human NOD2 to RIPK2 | O43353 | CHO BLA complementation NOD2-RIPK2, CCF4 ratio | inhibition, % at 4.98 µM | actives 0.38% (n = 360,000) | AID 624267; in the data active = inhibition above about 21%;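 note: 0% = vehicle only and 100% = reference blocker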
# The depositor's hits bear a star; i = inactive; u = inconclusive; x = no result shown; + = active, no number.
SMILES,Myeloid diff MLP,TLR4 MyD88 comp,TLR9-MyD88 block,NOD2-RIPK2 inh
COC(=O)Nc1nc2ccc(-c3n[nH]c(=O)c4ccccc34)cc2[nH]1,+,-8,-20,-5
CCOc1cc(NC(=S)NCC2CCCO2)c(OCC)cc1NC(=O)c1ccccc1C (stereo not given),+,-17,-8,-2
CC1CCN(c2nc(-c3cccnc3)nc3scc(-c4ccccc4)c23)CC1,i,-4,8,-1
COc1ccc(NC(=O)/C(Cl)=C(/Cl)S(=O)(=O)Cc2ccc(C)cc2)cn1,u,6,27*,75*
Nc1ncnc2c1ncn2[C@@H]1O[C@H](CO)[C@@H](O)[C@H]1O,+,-11,-1,-15
O=C(N/C(=C/c1ccc(Cl)cc1)c1nc2ccccc2[nH]1)c1ccco1,i,0,-11,-9
Cn1cc(Cc2ccc(C(=O)NC34CC5CC(CC(C5)C3)C4)cn2)c2ccccc21,i,x,x,0
CCCNC(=O)c1ccccc1NC(=O)c1ccccc1N(C)S(=O)(=O)c1ccc(C)cc1,+,10,-3,1
COc1ccc(C(C)NC(=O)C2CCN(CCOc3ccc(Cl)cc3Cl)CC2)cc1OC (stereo not given),i,x,x,6
C=CCOc1ccccc1CN(C(=O)CCl)c1ccc2c(c1)OCO2,+,x,-3,-7
CCCCCCC1CC(=CN(C)C)C(=O)O1 (stereo not given),i,x,1,-13
CCc1nc2c(OCCOc3ccc(F)cc3)cccn2c1N(C=O)Cc1ccccc1,i,x,x,5
COc1cc(/C=C(\C#N)c2nc(-c3cc4ccccc4oc3=O)cs2)ccc1O,+,-2,8,0
COc1ccccc1N(C)S(=O)(=O)c1ccc(C(=O)N(C)Cc2cccc(F)c2)cc1,i,x,-8,0
CN(C)S(=O)(=O)c1cccc(NC(=O)c2sccc2-c2ccccc2)c1,+,x,0,-2
CC1(C(=O)NS(=O)(=O)Cc2ccccc2C(F)(F)F)CCN1C(=O)c1ccco1 (stereo not given),i,x,x,-20
COc1ccc(C(=O)C[C@@H]2OC[C@H](C(C)C)N2S(=O)(=O)c2ccc(C)cc2)cc1OC,i,x,x,-14
CCCCN1C(=O)C2Cc3c([nH]c4ccccc34)CN2C1=S (stereo not given),+,9,-10,5
O=C1Nc2ccccc2C(=O)N(Cc2ccccc2)C1C(=O)NC1CC1 (stereo not given),i,x,x,4
COc1ccc(N[C@@H]2CCN3C(=O)c4ccccc4[C@@H]3C[C@H]2O)cc1,i,x,7,11
CC1=NN(c2ccccc2)C(c2ccco2)C1 (stereo not given),i,x,-10,-12
CC(C)Oc1cc(F)ccc1-c1cc(C(=O)NCc2ccccn2)[nH]n1,i,x,x,-5
CCCCCCCCN1C(=O)[C@H](CC(=O)NCCc2ccccc2OC)C[C@@]2(C(=O)OC)CC(C)(C)CC=C12,i,x,x,-19
CC(C)CC1C(=O)N(Cc2cn(CC3CCCCC3)nn2)CCS(=O)(=O)N1Cc1ccc(-c2ccc(F)nc2)cc1 (stereo not given),i,x,-7,-5
CCN1CCN(c2ccc(S(=O)(=O)N3CCCCC3)cc2NC(=O)/C=C/c2cccc(OC)c2OC)CC1,+,x,2,12
SMILES,Myeloid diff MLP,TLR4 MyD88 comp,TLR9-MyD88 block,NOD2-RIPK2 inh
COc1cccc(-c2nn(C)c3sc(C(=O)N4CCN(c5ccccn5)CC4)cc23)c1,+,10,-16,3
O=C1NC[C@H](CCCCN2CCN(Cc3ccccc3)C(=O)C2=O)N(Cc2ccccc2)C1=O,i,x,x,-5
CCCNC(=O)c1ccc2c(=O)c(O)c(-c3ccsc3)[nH]c2c1,+,x,19,14
CC1=Nc2cccc3cccc(c23)N1,+,-6,-5,-15
O=C(CSc1ccccc1)N1CCN(S(=O)(=O)c2ccccc2F)CC1,+,x,1,3
COc1ccc(-c2[nH]ncc2Oc2ccccc2OC)c(O)c1,+,-6,-5,4
CCCCC/C=C\C/C=C\C/C=C\CCCCC(=O)O,+,x,-4,-12
CC(C)(C)c1ccc(C(=O)Nc2nnc(Cc3c[nH]c4ccccc34)s2)cc1,i,-4,-5,3
Nc1sc2c(c1C(=O)NCCc1ccccc1)CCCC2,i,x,x,1
COc1cccc(C2=CC(c3ccc(C)cc3)n3ncnc3N2)c1 (stereo not given),x,15,x,x
CCCNC(=O)C1(C)CCN(Cc2ccc(C)c3ccccc23)C1 (stereo not given),i,x,x,-12
Cc1sc2ncnc(N3CCN(CCOc4ccc(Cl)cc4)CC3)c2c1C,+,-2,4,-3
CCc1ccccc1NC(=O)C1CCN(S(C)(=O)=O)CC1,+,x,x,-2
